HDAC3 inhib – HDAC3 deacetylase inhibitors, primary screen, biochemical, fluorescence, cell-free homogeneous; Histone deacetylase 3 (Homo sapiens), O15379; recombinant HDAC3, fluorogenic peptide/trypsin coupled; inhibition, % at 8.3 µM; hit rate 0.15% among 320,000; AID 2718, 2010; in the data active means inhibition above about 26%, passing the limit was not always enough; inconclusive means no clear call, values can overlap the other calls
Target sequence (O15379 whole entry, looked up): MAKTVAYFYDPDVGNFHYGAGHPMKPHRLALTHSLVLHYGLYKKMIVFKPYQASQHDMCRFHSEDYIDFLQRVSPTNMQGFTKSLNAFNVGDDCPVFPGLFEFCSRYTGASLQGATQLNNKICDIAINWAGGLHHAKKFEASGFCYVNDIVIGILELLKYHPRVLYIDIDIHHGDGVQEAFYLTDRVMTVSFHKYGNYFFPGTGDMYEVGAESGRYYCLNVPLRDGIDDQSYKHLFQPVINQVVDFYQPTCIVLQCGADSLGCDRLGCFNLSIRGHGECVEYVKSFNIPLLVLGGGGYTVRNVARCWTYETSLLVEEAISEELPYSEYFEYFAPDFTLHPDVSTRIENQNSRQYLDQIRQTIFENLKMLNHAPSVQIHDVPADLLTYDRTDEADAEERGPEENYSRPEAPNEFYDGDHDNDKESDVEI
LANA-H2B inh – blockers of LANA interaction with H2A/H2B – biochemical, FP readout, HTS, primary screen; AID 2629, 2010; cell-free LANA-H2A/H2B peptide, fluorescence polarization; inhibition, % (no concentration beside the values); hit rate 0.6% among 320,000; in the data active means inhibition mostly above about 10%, no sharp cut-off; inactive means mostly below about 6.7%
IDE inh – human IDE inhibitors in live cells, primary screen, fluorescence polarization, HEK cells, FAbetaB substrate; Insulin-degrading enzyme (Homo sapiens), P14735; FAbetaB cleavage; inhibition, % at 5.59 µM; hit rate 0.41% among 320,000; AID 434962, 2010;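 active means percent inhibition above the average of all tested compounds plus 3 SD, set per screening campaign, cut at about 16% in these data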;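 further: IDE supplied by intact live HEK cells; FP after avidin binding of uncleaved biotin substrate so inhibition keeps polarization high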
IDE cell activ – human IDE activators in live cells, primary screen, fluorescence polarization, HEK cells, FAbeta-B substrate; FAbeta-B cleavage; 0% vehicle, 100% cell-free pure enzyme wells; activation, % at 5.96 µM; hit rate 0.073% among 340,000; AID 493087, 2011;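 active means activation above the mean of all tested compounds plus 3 SD, set per screening campaign, cut at about 17% in these data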
IDE inh confirm – human IDE inhibitors in live cells, confirmation, fluorescence polarization, HEK cells, FAbetaB substrate | shares compounds with IDE inh | FAbetaB cleavage | inhibition, % at 5.59 µM | hit rate 51% among 1,200 | AID 435028, 2010;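 active means mean inhibition across triplicate wells above the cutoff set by the earlier primary insulin-degrading enzyme screen, cut at about 16% in these data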
HEK293 tox – cytotoxicity in HEK cells, cytotoxicity control for IDE inhibitor project, cell-based, luminescence | shares compounds with IDE inh | HEK293 cytotoxicity, ATP luminescence | inhibition, % at 5.59 µM | hit rate 28% among 1,200; in the data active means inhibition above about 22%
A number is an active result; i = inactive; ? = inconclusive; nt = not tested or not shown. Rows were chosen to be rich in hits. Some 1.1% of all compounds tested hit in one or more screens of this group.

SMILES | HDAC3 inhib | LANA-H2B inh | IDE inh | IDE cell activ | IDE inh confirm | HEK293 tox
O=C1Nc2cc(C(=O)N3CCC4(CC3)OCCO4)ccc2NC1CSCc1cccc(F)c1 (stereo not given) | i | i | i | nt | nt | nt
O=C1NC(=O)C(=Cc2c(Cl)cccc2Cl)C(=O)N1 | nt | nt | nt | i | nt | nt
O=C(O)Cn1cc(C=C2C(=O)NC(=O)NC2=O)c2ccccc21 | i | i | i | i | nt | nt
COc1cc(/C=C/c2nc3ccccc3c(=O)n2-c2ccc(O)cc2)ccc1O | i | i | 33 | i | 111 | 34
CCCC[C@@H](C)C[C@@H](C)C(=O)N(C)[C@@H](CC(C)C)C(=O)N[C@H](C(=O)N(C)[C@H](C(=O)N1C[C@@H](O)C[C@H]1C(=O)N1C(=O)C=C[C@@H]1C)C(C)C)C(C)OC(C)=O (stereo not given in full) | nt | nt | i | i | nt | nt
CC12CN3CCN(CC(C3)C1O)C2 (stereo not given) | i | i | i | i | nt | nt
O=C1NC(=O)N(c2ccc3c(c2)OCO3)C(=O)/C1=C/c1ccc(N2CCCC2)o1 | ? | i | 19 | i | 29 | i
COc1cc2c(cc1OC)CN(c1ccc([N+](=O)[O-])c(C(F)(F)F)c1)CC2 | i | i | i | i | nt | nt
CC1(C)OC(c2ccccc2)=C/C(=C/C=C2C(=O)NC(=O)NC2=O)O1 | i | i | 50 | i | 55 | i
C=CCCC1(CC(C)C)C(=O)NC(=S)NC1=O | nt | nt | nt | i | nt | nt
CCN1C(=O)NC(=O)/C(=C\c2cn(CC(=O)N3CCCCC3C)c3ccccc23)C1=O (stereo not given) | i | 33 | i | i | nt | nt
CN1/C(=C\C=C2C(=O)NC(=O)NC2=O)C(C)(C)c2ccccc21 | i | i | 57 | i | 70 | i
CN(C)C(=O)O/N=C(\N)COc1ccc(C(C)(C)C)cc1 | i | i | i | i | nt | nt
CN1CCN(c2ccc([N+](=O)[O-])c3no[n+]([O-])c23)CC1 | i | 38 | i | i | nt | nt
Cn1cc(C(=O)OCC(=O)Nc2ccccc2)c2ccccc21 | i | 90 | i | i | nt | nt
O=C1NC(=S)NC(=O)C1C1CCCCC1 | i | 15 | i | i | nt | nt
Cc1sc(-n2c(C)cc(C=C3C(=O)NC(=O)NC3=O)c2C)c(C#N)c1C | i | 17 | i | nt | nt | nt
CCN(CC)c1ccc(/C=N/c2sc3c(c2C#N)C2CCN3CC2)c(O)c1 | i | i | 20 | i | 123 | 55
CC1([N+](=O)[O-])COP(=O)(NC2CCCC2)OC1 (stereo not given) | nt | nt | nt | i | nt | nt
CN1/C(=C\C=Nc2ccccc2)C(C)(C)c2ccccc21 | i | i | i | i | nt | nt
O=[N+]([O-])c1cccc(NP(=O)(N2CC2)N2CC2)c1 | nt | nt | nt | i | nt | nt
COc1ccc(CCn2c(O)c(C=Nc3ccc(F)cc3)c(=O)[nH]c2=O)cc1OC | i | 15 | i | nt | nt | nt
CCCCCCC(C)(C)c1ccc([C@@H]2C[C@H](O)CC[C@H]2CCCO)c(O)c1 | i | i | i | i | nt | nt
COc1ccc(-n2c(/C=C/c3ccc(O)c(O)c3)nc3ccccc3c2=O)cc1 | i | i | 115 | i | 116 | 23
C/C(=N\N1CCCCC1c1cccnc1)c1c(O)n(C2CCCCC2)c(=S)[nH]c1=O (stereo not given) | i | i | 29 | i | i | i
N[C@@H]1CCCC[C@H]1N.O=C(O)C(=O)O.[Pt] | i | i | i | nt | nt | nt
O=C(C1CCCN(S(=O)(=O)c2cccc3nsnc23)C1)N1CCC2(CC1)OCCO2 (stereo not given) | i | 45 | i | nt | nt | nt
O=C1NC(=O)N(Cc2ccccc2)C(=O)/C1=C\C=C\c1ccco1 | i | i | 17 | i | i | 58
O=C(Cn1cc(C=C2C(=O)NC(=O)NC2=O)c2ccccc21)NCC1CCCO1 (stereo not given) | i | 18 | i | i | nt | nt
CN1C(=O)C(C2CCCCC2)C(=O)N(C)C1=O | nt | nt | nt | i | nt | nt

Bioassay records deposited in PubChem by several laboratories.
